LGR2 inh = Drosophila LGR2 receptor signaling inhibition | actives 0.35% (n = 380,000) | inhibition, % at 9.99 µM | HEK293 LGR2, CRE-luciferase, bursicon-stimulated, 4 h;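 active = drop in luminescence signal, shown as inhibition above about 50% in the replicate tests, limit read from the data, passing the limit was not always enough; inconclusive = probably only some replicates passing the limit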;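 note: agonist challenge used bursicon conditioned medium at about half maximal strength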
TROY signal inh = blocks TROY-dependent signaling in reporter cells | AID 1347056 | inhibition, % at 10 µM | actives 0.98% (n = 360,000) | Q293 LMP1-TROYcd NF-kB luciferase reporter, 4 h;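 active = compounds whose plate-normalised and pattern-corrected inhibition of the luciferase reporter signal at the single screening dose is 50% or more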
EWS-Fli inh = inhibitors of EWS/Fli oncoprotein transcriptional activity | AID 651661 | actives 0.67% (n = 350,000) | A673 NR0B1-luciferase reporter, viability-normalised | inhibition, % at 12.6 µM;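 active = mean inhibition of at least 50% after viability correction, with every replicate also passing that limit; inconclusive = mean reaches 50% but only one of two replicates passes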;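 note: firefly luciferase signal divided by Alamar Blue viability fluorescence both relative to DMSO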
PAX8 reporter = lowers PAX8-driven luciferase in RMG-I cells. RMG-I TPO-luciferase reporter, SteadyGlo, 24 h. inhibition, % at 12.6 µM. actives 1.2% (n = 360,000);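 active = mean replicate inhibition at least 60% with every replicate also reaching 60%; inconclusive = only one of the two criteria is met; inactive = mean below 60% and not all replicates reaching 60%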;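 note: luciferase light reporting Pax8 driven TPO promoter activity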
TWEAK-Fn14 inh = TWEAK-Fn14 signaling inhibition; TWEAK-stimulated Fn14 reporter cells, luciferase luminescence, 8 h; inhibition, % at 10 µM; actives 2% (n = 360,000); in the data active = inhibition above about 50%
EBV LMP1 NFkB = inhibitors of Epstein-Barr LMP1-induced NF-kappaB reporter | LMP1-induced NF-kappaB luciferase reporter cells, luminescence | inhibition, % at 12.5 µM | actives 0.69% (n = 350,000) | AID 504558; in the data active = inhibition above about 41%; inconclusive = no clear call, values can overlap the other calls
DNA binder FP = DNA binding small molecules. shares compounds with EWS-Fli inh. AC35, µM (series often up to 68 µM). actives 2% (n = 640). salmon sperm DNA acridine orange fluorescence polarization;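 active = fitted curve reaches a 35% signal fall AC35 below twice the sample's top valid tested dose, actives reach about 48 µM in these data; inactive = the rest, including activity in the rising direction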;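 note: lower polarization ratio signals compound binding to DNA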
A number is an active result; n = inactive; u = inconclusive; x = no result shown; ! = not confirmed by another sample. This is a sample that favours compounds with a hit; in the whole collection about 3.2% have one here.

SMILES	LGR2 inh	TROY signal inh	EWS-Fli inh	PAX8 reporter	TWEAK-Fn14 inh	EBV LMP1 NFkB	DNA binder FP
O=C(Cc1ccccn1)N1CC2(C1)[C@@H](c1ccccc1)[C@@H](CO)N2C(=O)c1cccnc1	n	x	n	n	x	x	x
O=C(CSc1nnnn1-c1ccc(Cl)cc1)NC(=O)Nc1ccc2c(c1)OCCO2	n	n	x	x	n	n	x
CN1CCc2c(sc(/N=C/c3c[nH]c4ccccc34)c2C#N)C1	n	n	n	n	n	x	x
Oc1cccc(-c2nnc(-c3cccc(O)c3)nn2)c1	84	n	72	n	85	n	n
O=C(N/N=C/c1ccc[nH]1)c1cc(-c2ccc(Cl)cc2)nc2ccccc12	n	n	54	n	n	n	n
Cc1cccc(Sc2ccc([N+](=O)[O-])cc2[N+](=O)[O-])n1	n	n	n	n	n	n	x
CNC(=O)C[C@H]1CC[C@@H]2[C@@H](COc3ccc(NC(=O)c4cccc(OC)c4)cc3C(=O)N2C)O1	n	x	n	n	x	x	x
C[C@@H]1CCCCO[C@H](CN(C)Cc2ccc(C(=O)Nc3ccccc3N)cc2)[C@@H](C)CN([C@@H](C)CO)C(=O)c2cc(NS(=O)(=O)c3ccc(Cl)cc3)ccc2O1	n	x	59	89	x	x	n
C[C@H]1CN([C@@H](C)CO)S(=O)(=O)c2ccc(C#CC(C)(C)O)cc2O[C@@H]1CN(C)Cc1ccc(-c2ccccc2)cc1	54	x	68	x	x	x	n
C=C1C(=O)O[C@@H]2[C@H]1[C@@H](OC(=O)/C(C)=C/C)C/C(C)=C\C(=O)/C=C(\C)[C@@H]2O	55	n	73	98	67	67	n
C[C@@H]1CN([C@H](C)CO)C(=O)c2cccc(NS(=O)(=O)c3cccs3)c2O[C@@H]1CN(C)CC1CC1	n	x	n	n	x	x	x
O=C(C[C@H]1CC[C@@H]2[C@H](COC[C@H](O)CN2C(=O)Nc2ccc(Cl)c(Cl)c2)O1)NCc1ccc(Cl)cc1	n	x	n	n	x	x	x
O=C1c2ccccc2C(=O)N1CCCCNc1ccccc1	n	n	57	n	n	n	n
O=C(C[C@@H]1C=C[C@H](NC(=O)Nc2ccccc2F)[C@H](CO)O1)NCc1ccccc1	n	x	n	x	x	x	x
COc1ccc(/C=N/Nc2ncnc(Cl)c2N)cc1OC	n	n	n	n	n	n	x
COC(=O)C1=C(C)N(Cc2ccccc2C(F)(F)F)C(=NCc2ccc(OC)cc2)NC1c1ccc(C(F)(F)F)cc1 (configuration not stated)	n	x	55	n	x	x	n
CO[C@H]1CN(C)C(=O)c2cc(NC(=O)c3ccc(Oc4ccccc4)cc3)ccc2OC[C@H](C)NC[C@@H]1C	n	x	58	n	x	x	n
COc1ccc2cc3cc(C(=O)NCCN4CCc5ccccc5C4)sc3nc2c1	n	n	n	n	n	n	x
O=C(C[C@H]1C[C@@H]2c3cc(NS(=O)(=O)c4ccc(F)cc4)ccc3O[C@@H]2[C@@H](CO)O1)NCc1cc(F)ccc1F	n	x	n	x	x	x	x
CCCCCCCN(c1ccccc1)[C@@H]1C[C@H]2CCCC(=O)N3CC[C@@H](C1)[C@@H]23	52	n	62	n	n	n	n
CN(C)[C@@H]1CCC[C@@H]1OC(=O)C(c1ccccc1)c1ccccc1	n	n	87	n	n	n	n
CN(C)c1ncnc2c1ccn2C1OC(CO)C(O)C1O (configuration not stated)	n	n	63	u	n	n	n
Cc1cc(C(=O)NNC(=O)c2ccc(S(=O)(=O)N(C)C)cc2)c(C)o1	n	n	74	n	n	n	n
CO[C@@H]1CN(C)C(=O)c2cc(NC(C)=O)ccc2OC[C@H](C)N(C(=O)c2ccccc2F)C[C@H]1C	n	x	n	x	x	x	x
C[C@@H]1CN([C@@H](C)CO)C(=O)c2cccc(NS(=O)(=O)c3ccccc3)c2O[C@@H]1CN(C)Cc1ccc(C(=O)Nc2ccccc2N)cc1	n	x	52	n	x	x	n
SMILES	LGR2 inh	TROY signal inh	EWS-Fli inh	PAX8 reporter	TWEAK-Fn14 inh	EBV LMP1 NFkB	DNA binder FP
CCOc1cc(/C=N/Nc2cc(C)nc(-n3nc(C)cc3C)n2)ccc1O	n	n	53	n	n	70	n
c1ccc(OCCOCCOc2ccccc2)cc1	n	n	n	n	n	n	x
Cc1ccc(-n2ncc(C(=O)Nc3cc(Cl)ccc3Cl)c2C2CCNCC2)cc1	n	n	n	n	n	n	x
C[C@@H]1CN([C@H](C)CO)C(=O)Cc2cc(NC(=O)NC3CCCCC3)ccc2O[C@H]1CN(C)C(=O)Nc1ccc(C(F)(F)F)cc1	n	x	n	n	x	x	x
Cc1ccc2nc(-c3ccccc3)nn2c1	86	62	72	x	94	64	n
COc1cccc(-c2ccc3n(c2=O)C[C@@H]2[C@@H](CO)[C@H](C(=O)NCCN4CCCCC4)N(C)[C@H]32)c1	n	x	n	n	x	x	x
COC(=O)[C@H]1[C@H](CO)[C@H]2Cn3c(ccc(C4=CCCCC4)c3=O)[C@H]2N1Cc1cccnc1	n	x	n	n	x	x	x
CC1(C)Oc2cc3oc(-c4cc(O)cc(O)c4)cc3cc2CC1O (configuration not stated)	82	80	76	x	76	n	n
CCCCCCCCCCCCCCCCCCNc1ccn(C2OC(COP(=O)(O)OCC3OC(n4cc(F)c(=O)[nH]c4=O)CC3O)C(O)C2O)c(=O)n1 (configuration not stated)	x	n	61	n	n	n	n
COc1ccc2oc(-c3ccccc3)cc(=O)c2c1	64	n	60	x	74	x	n
C(=N\Nc1nc2ccccc2s1)/c1ccccn1	104	x	80	88	x	x	n
O=C(C[C@@H]1C[C@@H]2c3cc(NC(=O)c4cccnc4)ccc3O[C@@H]2[C@@H](CO)O1)NCc1ccc(Oc2ccccc2)cc1	n	x	n	n	x	x	x
COc1ccc(C(=O)N/N=C(\c2ccccc2)c2ccccn2)cc1	x	n	n	n	n	n	x
CC(C)N1C/C(=C/c2ccsc2)C(=O)/C(=C/c2ccsc2)C1	n	n	72	n	n	n	n
CO[C@H]1CN(C)C(=O)c2ccc(NC(=O)CC(F)(F)F)cc2OC[C@@H](C)N(CC2CC2)C[C@H]1C	n	x	n	n	x	x	x
O=C(Nc1ccc(NC(=O)c2cc3ccccc3o2)cc1)c1ccc2c(c1)OCCO2	n	n	58	n	n	n	n
CN1CCC(N(C)CC(O)c2ccccc2)CC1 (configuration not stated)	n	n	n	n	n	n	x
C[C@H](CO)N1C[C@H](C)[C@H](CN(C)Cc2ccc(C(=O)Nc3ccccc3N)cc2)Oc2ccc(N(C)C)cc2C1=O	n	x	65	76	x	x	n
C[C@@H]1CN([C@@H](C)CO)C(=O)Cc2cc(NS(C)(=O)=O)ccc2O[C@H]1CN(C)S(=O)(=O)c1cn(C)cn1	n	x	n	n	x	x	x
CNC[C@H](CC1CCCCC1)NC[C@H](CO)NCC1(c2ccccc2)CC1	n	n	n	n	n	n	x
C[C@@H]1CN([C@H](C)CO)C(=O)c2cc(-c3ccncc3)cnc2O[C@H]1CN(C)C(=O)C1CCCCC1	n	x	n	x	x	x	x
C[C@@H]1CN([C@@H](C)CO)C(=O)c2cc(NC(=O)Nc3ccc(F)cc3)ccc2O[C@@H]1CN(C)CC1CCCCC1	n	x	n	n	x	x	x
CCCCC[C@H](C)N1C[C@H](COCc2ccccc2)Oc2cc(N3CC[C@@H](N(C)C)C3)ccc2S1(=O)=O	n	n	59	n	n	x	n
C/C(=N\OCc1cccc(C(=O)O)c1)c1ccc(Cl)cc1	100	n	84	81	n	x	n

Screening data deposited in PubChem by several laboratories.
